MITF primary – MITF inhibitors, primary screen, biochemical, AlphaScreen, human. Microphthalmia-associated transcription factor (Homo sapiens), O75030. AlphaScreen MITF homodimerization, bead proximity signal. inhibition, % at 2.6 µM. 0.91% of 650,000 active. AID 1259374, 2018; in the data active = inhibition above about 50%
FBW7 act – FBW7 E3 ligase activators, primary screen, biochemical, AlphaScreen, human | F-box/WD repeat-containing protein 7 (Homo sapiens), Q969H0 | AlphaScreen FBW7–phospho-cyclin E peptide binding, activator screen | 0.13% of 650,000 active | normalized activity (activation), % at 26.1 µM; in the data active = normalized activity above about 1.9%;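 also: purified mutant Fbw7 with reduced substrate affinity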
GPR151 ag – activators of human GPR151, primary screen, cell-based, PathHunter beta-arrestin, luminescence; G-protein coupled receptor 151 (Homo sapiens), Q8TDV0; 1% of 650,000 active; PathHunter beta-arrestin GPR151 cells; activation, % at 11.2 µM; in the data active = activation above about 4.9%
Target sequence (Q8TDV0 whole entry, looked up): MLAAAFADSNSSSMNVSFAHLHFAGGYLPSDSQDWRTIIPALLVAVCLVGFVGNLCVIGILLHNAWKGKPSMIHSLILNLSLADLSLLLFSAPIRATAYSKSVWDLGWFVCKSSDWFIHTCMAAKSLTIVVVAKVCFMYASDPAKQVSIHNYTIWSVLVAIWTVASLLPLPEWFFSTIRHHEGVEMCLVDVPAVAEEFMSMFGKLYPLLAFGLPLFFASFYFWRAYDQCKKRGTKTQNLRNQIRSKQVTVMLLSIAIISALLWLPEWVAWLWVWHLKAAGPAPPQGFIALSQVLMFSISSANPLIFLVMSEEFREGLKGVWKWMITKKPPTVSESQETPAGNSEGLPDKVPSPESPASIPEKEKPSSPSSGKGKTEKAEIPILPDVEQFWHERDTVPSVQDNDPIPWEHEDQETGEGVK
TEAD-YAP block – TEAD-YAP interaction inhibition, primary screen, TEAD-YAP interaction inhibitor project, luminescence, HEK-TIYL cells | AID 1259422, 2018 | TEAD-Gal4/YAP UAS-luciferase luminescence | inhibition, % at 9.12 µM | 1.4% of 640,000 active; in the data active = inhibition above about 32%
Numbers stand for hits; . = inactive; / = no result given. Shown are actives, neighbours in structure and some others; about 3.4% of the full set was active somewhere.

SMILES	MITF primary	FBW7 act	GPR151 ag	TEAD-YAP block
O=C(Nc1cc(-c2ccccc2OCc2ccccc2)ccn1)C1CCOC1 (stereo not given)	.	.	.	89
CCOc1ccc(N(C(C)C(=O)Nc2cc(C)ccc2OC)S(C)(=O)=O)cc1 (stereo not given)	.	.	.	46.6
Cc1ccccc1-n1c(C)cc(/C=C2/C(=N)N3C=CSC3=NC2=O)c1C	.	.	.	97
CC(C(=O)NCCCN1CCOCC1)(c1ccccc1)c1ccccc1	.	.	.	.
COc1cccc(-c2cnc(NCc3cccc(Cl)c3)n2C)c1	.	.	.	41
COc1ccc(NC(=O)CSc2nnc(Cc3ccccc3)n2-n2cccc2)c(OC)c1	.	.	.	.
Cc1cccc2oc(-c3ccc(N)cc3)nc12	.	.	.	51
Cc1c2c(=O)n(-c3nc4ccccc4s3)[nH]c2cc(=O)n1Cc1ccccc1Cl	91	.	.	.
Cc1ccc(-c2ccc3c(c2)CC(CNC(=O)Cc2nc(-c4ccccc4)n[nH]2)O3)nc1 (stereo not given)	.	.	.	.
Cc1nc2cc(N3CCN(C)CC3)c(NC(=O)C3CC3)cc2c(=O)n1Cc1ccccc1	.	.	.	34
OCCNc1nc(Nc2ccc3ncccc3c2)nc2c1ncn2-c1ccccc1	.	.	.	45.1
COCC(=O)Nc1ccccc1C(=O)Nc1cccc(Cl)c1	.	.	.	.
c1cn(-c2ccc(Nc3nccc(-c4cncc(N5CCOCC5)c4)n3)cc2)cn1	.	.	.	78.1
Nc1ncnc(N/N=C/c2ccc3ncccc3c2)c1[N+](=O)[O-]	.	.	.	86
O=C(c1cnn2c1NC(c1cccs1)CC2C(F)(F)F)N1CCN(C(c2ccccc2)c2ccccc2)CC1 (stereo not given)	.	.	.	.
CC(C(=O)c1ccc(-c2ccccc2)cc1)[n+]1ccc2ccccc2c1 (stereo not given)	.	.	.	56.0
COCCn1nnnc1C(c1ccccc1)N1CCN(c2cccc(Cl)c2)CC1 (stereo not given)	.	.	.	.
CCC(=O)Nc1ccc(NC(=O)CSc2nnc(C)c(=O)[nH]2)cc1	.	.	.	.
NNC(=O)c1cc(-c2ccc(O)cc2)nc2ccc(Br)cc12	.	.	.	.
Cc1c(NC(=O)Cc2n[nH]c(=O)c3ccccc23)c(=O)n(-c2ccccc2)n1C	.	.	.	.
COc1cc(Nc2nccc(Nc3ccc(N4CCOCC4)cc3)n2)cc(OC)c1OC	.	.	.	44
COc1ccc(Cc2noc(-c3ccc(OC)c(OC)c3)n2)cc1OC	.	.	.	.
COc1cccc(C(=O)Nc2ccc(N3CCCCC3=O)c(C)c2)c1	.	.	.	76
CCN1/C(=C\C=C(/C)C=O)Sc2ccccc21	.	.	.	.
CCN(CC)CC(O)CN1CCN(c2ccc(OC)cc2)CC1 (stereo not given)	55	.	.	.
SMILES	MITF primary	FBW7 act	GPR151 ag	TEAD-YAP block
Cc1ccc(N2CC(C(=O)Nc3nccs3)CC2=O)cc1C (stereo not given)	.	.	.	44
CC(C)CC(=O)Nc1ccc(-c2cn3ccccc3n2)cc1	.	.	.	41
Oc1ccc(C2NN=C(Cc3ccccc3)S2)c(O)c1 (stereo not given)	102	.	.	.
Clc1ccc(-c2cn3c4ccccc4nc3n2CCNC2CCCCC2)cc1	.	.	.	.
Cc1cccc(NC(=O)c2cc([N+](=O)[O-])ccc2N2CCCCCC2)n1	.	.	.	.
O=C(Nc1nnc(-c2ccco2)o1)c1cccc(Br)c1	.	.	.	.
CC(=O)c1ccc(C(=O)N(Cc2ccncc2)c2nc3c(C)c(Cl)ccc3s2)cc1	.	.	.	.
CCC(C)(C)C1CCc2sc3ncnc(NCCCN4CCOCC4)c3c2C1 (stereo not given)	.	.	.	.
COc1cccc(-c2noc(C3CCCN(C(=O)c4c(OC)cccc4OC)C3)n2)c1 (stereo not given)	.	.	.	63
N#Cc1ccccc1S(=O)(=O)N1CCN(c2ccccc2)CC1	.	.	.	.
CC(=O)NC(c1ccco1)c1ccc2cccnc2c1O (stereo not given)	77	.	.	44
COc1ccc(CN2C(=O)C(=O)c3cc(Br)ccc32)cc1	.	.	.	63.6
O=c1cc(-c2ccccc2)oc2c(O)c(O)ccc12	.	.	.	43
CCc1ccc(-n2c(C)cn3c4c(=O)n(CC(C)=O)c(=O)n(C)c4nc23)cc1	.	.	.	.
N=C1c2ccccc2C(=O)C1c1ccccc1 (stereo not given)	65	.	.	.
Cn1c(=O)c2c(nc(Br)n2CC(=O)c2ccc(Br)cc2)n(C)c1=O	.	.	.	.
CC1(C)CC(N2CCCC2)=CC(=[N+]2CCCC2)C1	.	.	.	52.2
O=C(Oc1ccc2oc(=O)sc2c1)c1ccc(Cl)cc1Cl	.	.	.	.
c1cncc(CNc2nc(NCCN3CCOCC3)c3ncn(C4CCCCC4)c3n2)c1	.	.	.	.
c1cc(Cn2cccn2)cc(Nc2nccc(-c3cncc(N4CCOCC4)c3)n2)c1	.	.	.	79.4
CCOC(=O)c1nc(Nc2ccc(Oc3ccc4c(c3)C(=O)N(c3ccccc3C(F)(F)F)C4=O)cc2)c2ccccc2n1	.	.	.	.
O=C(NCCc1ccccc1)c1ccccc1Cl	.	.	.	33.3
CCCNC(=O)c1cc(-c2ccccn2)nc2ccccc12	.	.	.	.
O=C1CC[C@@H](C(=O)N2CCC(Oc3ccc(C(=O)NCCc4ccccc4)cc3)CC2)N1	.	.	.	40
COc1cccc(/C=N/NC(=O)c2ccc(O)cc2O)c1O	.	.	.	42
SMILES	MITF primary	FBW7 act	GPR151 ag	TEAD-YAP block
COC(=O)CCNc1ncnc2scc(-c3ccc(C)cc3)c12	.	.	.	36
CCCCCNc1sc(Cl)c([N+](=O)[O-])c1[N+](=O)[O-]	.	.	.	65
Cc1onc(-c2ccccc2)c1C(=O)Nc1sc2c(c1C#N)CCCC2	.	.	.	31.9
CC1CCCCN1Cc1ccccc1[N+](=O)[O-] (stereo not given)	.	.	.	.
Cc1ccc(Nc2cc(C)nn2-c2nc(C)cc(C)n2)cc1	.	.	.	.
Cc1cccc(-n2ncc3c(NC4CCCCC4)ncnc32)c1	.	.	.	53
O=C(CCC1(Cc2cccs2)CCC(=O)N1)NCC1CCCN(c2ncccn2)C1 (stereo not given)	.	.	.	.
O=C(Nc1ccc(N2CCOCC2)cc1)c1cnccn1	.	.	.	48.7
Cc1ccnc(SCc2cc(=O)c(OC(=O)c3ccc(OC(C)C)cc3)co2)n1	.	.	.	.
Cc1cccc(CC(=O)Nc2cnn(-c3cccc(C(=O)Nc4ccc(F)c(C)c4)c3)c2)c1	.	.	.	.
Cc1cc(C)c(S(=O)(=O)N(CC(=O)NCc2cccnc2)C2CCCCC2)c(C)c1	.	.	.	.
